# Shown is part of a subset that was picked to be rich in hits.
# FECH inh: inhibitors of human ferrochelatase, primary screen, biochemical, purified FECH, Ni-mesoporphyrin absorbance; Ferrochelatase, mitochondrial (Homo sapiens), P22830; Ni-mesoporphyrin absorbance 550 nm; calls only at 10 µM (by protocol); hit rate 3.3% among 20,000;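 active = enzyme reaction rate more than 3 SD below the solvent-only control wells on the same plate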;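 also: lower slope than DMSO wells means FECH inhibition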
# Target sequence (P22830 whole entry, looked up): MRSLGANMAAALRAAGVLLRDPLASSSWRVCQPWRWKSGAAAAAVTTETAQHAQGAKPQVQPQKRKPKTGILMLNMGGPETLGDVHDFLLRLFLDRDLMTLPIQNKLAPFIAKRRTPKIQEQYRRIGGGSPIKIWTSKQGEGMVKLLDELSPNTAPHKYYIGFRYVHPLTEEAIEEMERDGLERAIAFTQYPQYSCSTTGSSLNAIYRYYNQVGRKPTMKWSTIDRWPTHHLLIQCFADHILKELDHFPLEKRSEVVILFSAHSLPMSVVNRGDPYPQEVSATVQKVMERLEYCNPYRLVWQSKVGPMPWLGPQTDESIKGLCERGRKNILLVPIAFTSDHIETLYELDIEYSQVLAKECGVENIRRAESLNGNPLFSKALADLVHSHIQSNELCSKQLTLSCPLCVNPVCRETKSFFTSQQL
# * hit, by the source's call; i = inactive; + = active, no number.
SMILES,FECH inh
CCc1oc(C(=O)N2CCC(n3nc(C)cc3C)C2)cc1CN1CCCC1 (centres undefined),i
CC(C)(O)C#Cc1ccc(CN2CCC(c3ccncc3)CC2)s1,i
COc1ccc(S(=O)(=O)Nc2cnc(N3CCCCCC3)c(C(=O)O)c2)cc1OC,i
COc1cccc(OCC(=O)Nc2cc(C)nn2-c2ncnc3c2cnn3-c2ccc(F)cc2)c1,i
CN(Cc1nc(-c2cccnc2)no1)Cc1ccc(C2CCCO2)s1 (centres undefined),i
Cc1cccc(N(Cc2nc3nc(C)cc(C)n3n2)C(=O)CCc2ccccc2)c1,i
O=C(Nc1cccc(Br)c1)N1CCC(n2cnc3cccnc32)CC1,i
CCc1c(C)nc2ncnn2c1Sc1ccc(NC(=O)Cc2ccc(Cl)cc2)cc1,i
Cc1ccc(N(Cc2nc3nc(C)cc(C)n3n2)C(=O)C2CCCCC2)cc1,i
COC(=O)c1ccc(NC(=O)CN2CCCN(Cc3ccc(OC)cc3)S2(=O)=O)cc1,i
CCC(=O)Nc1ccccc1-c1nnc(SCC(=O)Nc2cccc(C)c2C)[nH]c1=O,i
CCn1c(-c2cc(C3CC3)[nH]n2)n[nH]c1=O,+
CC1CC(C)CN(CCNC(=O)C2CCN(c3ncnc4c3nc3n4CCCCC3)CC2)C1 (centres undefined),i
CN(CCO)c1nc(Nc2ccc(Cl)cc2)c2cnn(-c3ccccc3)c2n1,+
O=C(CN1CCCN(Cc2cccc(Cl)c2)S1(=O)=O)Nc1ccc2c(c1)OCO2,i
COc1cccc(CC2(CO)CCCN(c3cnc4ccccc4n3)C2)c1 (centres undefined),i
Cc1ccc(NC(=O)CN2CCN(Cc3ccc(F)cc3)S2(=O)=O)cc1C,i
Cc1c(Cl)cccc1NCc1cc(=O)n2[nH]c(-c3ccc(C(C)(C)C)cc3)nc2n1,i
Nc1nc(CNC(=O)CCC(=O)NC2CCCCCC2)cs1,i
O=C(NCCNc1ncc(F)c(N2CCCC2)n1)c1cccnc1,i
c1ccc(-c2ncn(C3CCSC3)c2-c2cccn2-c2ncccn2)cc1 (centres undefined),i
CCN1C(SCC(=O)N2CCN(c3ccccc3)CC2)=NS(=O)(=O)c2ccccc21,+
COc1cccc(Nc2nc(NCCO)nc3c2cnn3-c2ccccc2)c1,i
O=C(Nc1nc2n(n1)C(c1ccccc1Cl)C=C(c1ccccc1)N2)c1ccc(Cl)cc1 (centres undefined),i
CN1CCN(S(=O)(=O)c2ccc(N3C(=O)CCS3(=O)=O)cc2)CC1,i
SMILES,FECH inh
Cc1ccc(NC(=O)c2ccc(Br)cc2)cc1OCc1cc(=O)n2cccc(C)c2n1,i
COc1ccc(Nc2nc(NCC3CCCO3)nc3c2cnn3-c2ccccc2)cc1 (centres undefined),i
COc1ccc(S(=O)(=O)N2CCC(n3c(C(F)(F)F)nc4cccnc43)CC2)cc1OC,+
Cc1cc(N(C)C)nc(Nc2ccc(NC(=O)c3cccc(F)c3)cc2)n1,i
CN(Cc1ccc(C(=O)Nc2ccc3c(c2)ncn3C)cc1)Cc1cnccn1,i
CCOCCCn1ccnc1-c1cc2ccccc2n(C)c1=O,i
O=C(NCC1CCCCO1)c1cc(COc2c(F)cccc2F)on1 (centres undefined),i
CC(=O)Nc1ccc(S(=O)(=O)NCCn2c(C(F)(F)F)nc3cccnc32)cc1,i
Cc1ccc(NCc2cc(=O)n3[nH]c(-c4ccccc4C)nc3n2)cc1,+
Cc1cc2c(cc1S(=O)(=O)N1CCCC1C(=O)N1CCc3ccccc31)OCC(=O)N2 (centres undefined),+
COc1ccc(NCc2cc(=O)n3[nH]c(-c4ccc(C(C)(C)C)cc4)nc3n2)cc1,i
Cc1cccc(C(=O)Nc2nc3n(n2)C(c2ccccc2Cl)C=C(c2ccc(Cl)cc2)N3)c1 (centres undefined),i
COc1cccc(CN2CCN(c3noc(C(C)C)n3)CC2)c1F,i
COc1cccc(Nc2cc(-n3nc(C)cc3C)ncn2)c1,i
COc1ccccc1NC(=O)Nc1nc(CC(=O)Nc2cccc(C)c2)cs1,i
Cn1nnnc1SCCNC(=O)c1cnn2ccn(C)c12,i
Cn1ncc(N2CCN(c3ncnc4c3CCNC4)CC2)cc1=O,i
COc1ccccc1CN(Cc1cccnc1)C(=O)c1sc(C)nc1C,i
CC(=O)c1cccc(NC(=O)CN2CCCN(Cc3ccccc3Cl)S2(=O)=O)c1,i
Cc1n[nH]c(C)c1Cc1nnc(SCC(=O)O)n1C1CC1,i
CCC(=O)Nc1ccccc1-c1nnc(SC(CC)C(=O)Nc2cccc(Cl)c2)[nH]c1=O (centres undefined),i
CCCc1c(C)nc2ncnn2c1Sc1ccccc1NC(=O)c1cccc(OC)c1,+
Cc1nc(CN(C)C(=O)c2c(-c3ccccc3Cl)noc2C)no1,i
Cc1nc(C2CC2)ncc1C(=O)N1CCOC(C(F)(F)F)C1 (centres undefined),i
CCC(C(=O)Nc1ccc(Nc2nc(C)cc(N(C)C)n2)cc1)c1ccccc1 (centres undefined),+
SMILES,FECH inh
O=c1cc(CN2CCOCC2)nc2nc(NCc3ccc(Cl)cc3)[nH]n12,i
Nc1nnc(C(NC(=O)c2cnn3c2CCCC3)c2ccccc2)s1 (centres undefined),i
CCCc1nc(C)cc(N(C)CC2CC(=O)N(C(C)(C)C)C2)n1 (centres undefined),i
FC(F)Sc1ccc(Nc2nc(N3CCOCC3)nc3c2cnn3-c2ccccc2)cc1,+
COc1cc(OC)c(NC(=O)CN2CCCN(Cc3cc(C)ccc3C)S2(=O)=O)cc1Cl,+
Cc1[nH]cnc1CSCCn1cnc(-c2ccccc2)c1-c1cnn(C)c1,i
COc1ccc(NC(=O)CN2CCN(Cc3cccc(C)c3)S2(=O)=O)cc1Cl,+
Cc1ccc(CC(=O)N2CCC3(CC2)c2ccccc2[C@@H](N)[C@@H]3O)cc1C,i
COc1ccc(CN2CCC(CNC(C)=O)C2)c(OC)c1C (centres undefined),i
CC(C)(C)CNC(=O)c1nc[nH]c1C(=O)N1CCC(O)(c2ccc(Cl)cc2)CC1,i
Cc1ccc(C(=O)Nc2nc3n(n2)C(c2c(F)cccc2Cl)C=C(c2ccc(Cl)cc2)N3)cc1 (centres undefined),i
COC(=O)c1cc(S(=O)(=O)N2CCCC2C(=O)NCc2ccco2)cn1C (centres undefined),i
COc1ccc(Cl)cc1NCc1cc(=O)n2[nH]c(NCc3ccc(F)cc3)nc2n1,i
Cc1cccc(C(=O)Nc2cc(C)nn2-c2ncnc3c2cnn3-c2ccc(Cl)cc2)c1,i
NS(=O)(=O)c1ccc(NC(=O)c2cc(-c3ccc(Cl)cc3)on2)cc1,+
CCn1c(C2CCN(S(=O)(=O)c3ccc(C)c(C)c3)CC2)n[nH]c1=O,i
Cc1ccc(N(Cc2nc3nc(C)cc(C)n3n2)C(=O)c2ccc(C(C)(C)C)cc2)cc1,+
CCc1csc(CNC(=O)c2ccc(-c3ncn[nH]3)cc2)n1,i
COc1cc(NC(=O)N2CCC(n3cnc4cccnc43)CC2)cc(OC)c1OC,i
Fc1ccc(Nc2nc(NCC3CCCO3)nc3c2cnn3-c2ccccc2)cc1 (centres undefined),i
Cc1ccc(S(=O)(=O)Nc2cnc(N3CCOCC3)c(C(=O)O)c2)cc1,i
